Among the data in PubChem BioAssay AID1508600 (Functional Genomics Laboratory (NCATS/FGL), 2020) are z-score values, retold here.

The whole screen tested about 53,000 sequences, of which about 3,700 (7%) were called active. This excerpt belongs to a sample that is enriched for actives. Unmarked numbers belong to inactive results.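 Rule for the calls: active = gene knockdowns whose robust z-score for IL-1 alpha signal is at least 2 or at most -2, so actives lie on both sides; inactive = the rest.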

The nature of this assay: Components of the Cytosolic LPS Sensing Pathway: Gene Identification via Genome-wide siRNA Screen.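 Note: robust z of the log signal after scaling to non-targeting control siRNA wells of the plate.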 Conditions: RAW264.7 macrophages, IL-1a HTRF, actives lie on both sides, screened at 100 nM (by protocol), cells primed 5 h with Pam3CSK4 first. The gist of the method:
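Cells (RAW264.7, 1×10^4 per well) were transfected with siRNA at 100 nM and cultured 48h at 37 degrees C. Pam3CSK4 was added for 5 hours; LipidA transfection followed for 24 hour. IL-1a was then measured by HTRF.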
As to GGCUUUACUUCUUGCUGUGTT against Olfr1412, the z-score is -0.918.
For GGAAAUCUACGAUUUCUAATT against Cyria the value was 2.55 (active).
The value for GGCAACAUUGAACAUGCCUTT against Stambp was -1.76.
Turning to CGCAGCGACCAGCUUUCAATT against Srebf2, the z-score was 0.789.
The value for GGUCAAAAGUUCUGGACAGTT against Spin4 was 5.6 (active); that for GGCACUCUUGUUGAAAUUCTT against H6pd was 0.756; that for GGCUUUACUACUCAACCAUTT against Gjb3 was -0.388.
The value for CCCUUACUUAGUCUCCACUTT against Olig1 was -0.025; that for GCCGAGUGAAUGAAAGGACTT against Ppp1r32 was -0.758; that for GGUCAGUGACAUUAUCAAUTT against Vmn1r237 was 1.84.
The value for CGACCUGCUCUCAUAGCUUTT against Sycn was -0.702; that for GGUCCUGACUGGAUACCUGTT against Ece1 was 4.19 (active).
As to “GGACCAUACAUAUUCAAAATT against Aph1b”, the z-score was 0.0294.
Turning to GGAAGAGAAGCUGAACAAGTT against Gja1, the z-score is 2.53 (active).
As for CGGAUAUCCACAAAUAUCGTT against Atp1b3, the z-score was 0.508.
The value for GGAAAAUAAGCUAAGGAAGTT against Peg12 was -0.018.
As to GCGCAGCACAGGUUUUGAATT against Klf10, the z-score was -0.217.
As for GGUGUAAUUGGGAAAAUUCTT against Inpp5f, the z-score was -1.17.
For GCCAGUCAUCUUUGUAGUCTT against Olfr411 the value was -0.777.
Regarding GUGAUGUGGCCAUGUCAAUTT against Olfr641, the z-score was -2.61 (active).
For GGAACAUUCUAGAAUCUGUTT against Rps6kb2 the value was 0.986; for GGGUUAGGUUGGGAUGGAUTT against Ccnd3, -0.466; for GAGCUGUGAAUGCCUGUGGTT against Lyz2, -2.33 (active).
For CCUGCUAAACCUGGACCAUTT against Hic1 the value was 1.61; for CCCUAUUGAUUCAACUUGGTT against Samt4, 0.253.
For GGAAAAGUGACGGUAUCUATT against Rpsa the value was -2.04 (active); for “GGCUGGCUAUAAGAAAAAATT against Mrpl35”, -0.646; for GGAUCGAACUGCCAUUGCUTT against A930104D05Rik, -0.201.
Regarding GGUCAAGAAUGUAGCUGAUTT against Atp6v0d1, the z-score was -1.87.
The value for GGUAGAGGAUCUCUCUAAATT against Fbxo44 was -0.444; that for GGCAUUAGGAUACAUAACATT against Rpgrip1l was -0.743; that for GCUUUGAUGUCGAUGGGCUTT against Arg1 was -2.01 (active).
The value for GCACAUUUGGACAACCAAUTT against AU018091 was -0.973.
The value for GGGCUGUCUAAGAAUGCAATT against Nlrp14 was -2.08 (active).
As to GGAAAGAGUCAUGGAAAUATT against Supt16, the z-score is 0.55.
As to GGUGUGGGUGACAAGGUUATT against Tymp, the z-score was 0.153.
Consider GCACAACUUAUGACUGAAATT against Emc4, for which the z-score was 1.66.
On to GGAGGUUGCUACAUGGUUATT against Amz1, for which the z-score is -0.644.
For the sequence CCAGGUCGAACUUCUGUGCTT against Slc39a8, the z-score was -0.82.
The value for GCCACUUCACAGCAAGCUATT against Cdk2ap1 was 3.27 (active); that for GGUCAGAGAAAUGAUGUCUTT against Osbpl11 was -1.77.
For GGACCUUGUACCCAUUCCUTT against Prr5 the value was 1.01; for GGAUCCAGACUUAAGCUUATT against Zgpat, 2.57 (active).
The value for GGAGCGAUUUGCUGGUGUGTT against Rps16 was 1.19; that for GAUUUUCCUCUACUGUCCUTT against U90926 was -0.532; that for GCCGUGAUCGACUUGAAUATT against U2af1 was 0.763.
Turning to CCAUGUCAAUAUAGCUGUCTT against Igfbpl1, the z-score is 2.25 (active).
The value for GGAUAUGUCAGCAUAUGUGTT against Yeats4 was -0.583.
The value for GGUUCACAUCCUCCUCAGATT against Twist2 was 1.08; that for CCAUGUUAGAACUGGGACUTT against Tafa2 was 2.44 (active).
Turning to CCGAUUUGGGUCAAUUUUATT against Usf3, the z-score is -0.047.
The value for GCAUGUUUUACAGUGUUCATT against Rxfp1 was 2.7 (active).
Turning to GGUUCUGCCAUGGAGGAAUTT against Svs5, the z-score was 0.0746.
For GGUUAUUUCGGGAGAUAAGTT against Nudcd1 the value was -0.351; for GCCUAGACAAUGGUGACCUTT against Nsfl1c, -0.772; for CCUCAAUGAAGACCCAUUATT against Kif1b, -1.35.
For CCUUUGAUUCACAAUGGUUTT against Smad4 the value was -0.0886; for GGACUUCUUCACCAUCUGGTT against Lcat, -1.3.
For GGACUUACAUGGAAUUUUATT against Eftud2 the value was -2.07 (active).
As to GCUUCCUAGAUCAUGACUGTT against Ube2g2, the z-score is -0.318.
For GCCGAGCUCAAUGUGGGUATT against Bsn the value was 1.11; for GGAUGAUGACGACAUUGAUTT against Eef1b2, 0.292.
For GCAAGGAUCCACGCUUUUCTT against Ckmt2 the value was 1.34.
For GGACAUUGAGGAUUAUGUCTT against Med24 the value was 0.332; for GGAAAAUGCUCACAUAGUGTT against Pak1ip1, 0.442; for GCCAGAAUGGACUUGAGAATT against Vmn1r227, -1.21.
In the case of GGAAUGGACCUCAAAAUUGTT against Vmp1, the z-score was 0.532.
The value for GCACUUUCCUUUAUUGUGUTT against Fam117a was -1.41.
For GGACUUAAAACAGAAAGCATT against Haus1 the value was -2.79 (active); for GGAACAUCCAUGUAUUCAATT against Ube2l3, 0.76.
For GGGUUGAAUAUGUAGCUUGTT against Dsg1a the value was 0.697.
For the sequence GGAGAAGAACAGAACAUGATT against Igf2, the z-score is 2.36 (active).
Turning to GGGACAACCUGGAUGACAUTT against Coq6, the z-score was -0.0644.
For GAAGCGAUGCUCAGAUCCATT against Serpina1d the value was 0.136; for GGCCAGUGGAGGAAUAUGATT against 1300017J02Rik, -0.383; for CGAGCUGUUAGAAUUCAGATT against Jakmip1, -0.818.
For CCAACAAAUUCUGGUGGGATT against Ccdc84 the value was 0.578.
Consider GCUGGGUUGCUGAUUUUUGTT against Arl5a, for which the z-score is -0.881.
For GGAAGGAGGACAGAGGAAUTT against Tmem19 the value was 2.34 (active); for GGCUCUAAAUUUUUUGUUCTT against Derl1, 0.532; for GGAUUUAACCCUGAGAUACTT against Grpel2, 0.621.
The value for GCCAUGUAGCACGUAACAGTT against Haus6 was -0.368.
The value for “GGAAGGGUUUGUUUGUUUATT against Nkiras1” was 1.55.
In the case of CCUAUGCAUCAGACCUUUGTT against Nedd9, the z-score was 2.7 (active).
For CCACAUGAACAAUUUGGGCTT against Rpl9 the value was 0.0288; for GGAACAAUUGAUAAGACGATT against Guf1, 0.237.
For GGAAUAUUUUGCUUGUGUGTT against Dnmt3a the value was -0.925.
For GGUUCAGCUUUUCAUCAGUTT against Cops3 the value was 1.37; for GGAGAUCCAGGCAAUUUUUTT against Pink1, 0.779; for GCAACGAGGUACUGUUUUATT against Rab7b, 0.626.
With GGCUUGCAUCAAUAAAGAATT against Adam33, the z-score was 0.0554.
On to GGAAAGAAACUUAAAGUGGTT against Tfdp1, for which the z-score is 2.64 (active).
Consider GGAUCUAAGCCUGUUGUGATT against Zfp647, for which the z-score is -0.82.
For GGCAGGAGAUGGUAACUGCTT against Phc2 the value was 1.08; for GGUUUGGUUGAAAUUGAACTT against Smc5, -1.16; for GGCUAGUUUUCUCUUAAAUTT against Usp1, -3.12 (active).
For CCCUGGUAAACACCAAUAGTT against Ctnna1 the value was 0.849; for GGUGGACAACCAGUUCUACTT against Mapk10, 1.27.
The value for GGUGUUACCCUCCUUAGAGTT against Tmem230 was -1.03.
Consider CCAUCAGGUUUAAGUCGUATT against Vps36, for which the z-score was -0.698.
For GCCAGAGGAUAACCUAUCGTT against Dsg4 the value was -0.254; for GCGGUAUGGCAUGGUACAUTT against LTO1, -0.855.
Regarding AACACGGCUCUAGCCAAUCTT against Ypel4, the z-score was -1.25.
As to GCAAGCCCUGGAAGAAUUATT against Nat8, the z-score was 2.26 (active).
The value for GGUCUUUGAGAAGUACCACTT against Chst3 was -0.22; that for GCACUCCACUCUUCCAUCATT against Cxcl16 was 0.35; that for CCCUCUUUAUCGUCUGUGATT against Gpha2 was -2.89 (active).
The value for “GGUAAAAGUGGGUAGGAAATT against Ptprh” was 0.595.
